For seven molecules, potency estimated from few doses results are on record in publication PMC11062922 (Nature Chemical Biology, 2023).

Where two headings read alike, the source gives them in different places.

Design in all cases: species or system human, MV4-11 + K-562 + COLO205 + SK-N-BE2 + OVCAR-8
The subject of one assay is AKT2. As to conditions: read-out: apparent Kd, n = 1.
Another assay deals with CDC42BPA. As to conditions: read-out: apparent Kd; compound concentrations:100 nM and 1000 nM (sheet 'Samples'); n = 1.
The test system of a further assay is CDC42BPG. As to conditions: read-out: apparent Kd; compound concentrations:100 nM and 1000 nM (sheet 'Samples'); n = 1.
A further assay has as its system CIT. As to conditions: read-out: apparent Kd; compound concentrations:100 nM and 1000 nM (sheet 'Samples'); n = 1.
Another assay deals with GSK3A. As to conditions: read-out: apparent Kd, n = 1.
In another assay the test system is GSK3B. The settings on record: read-out: apparent Kd; compound concentrations:100 nM and 1000 nM (sheet 'Samples'); n = 1.
The test system of the next assay is LATS1. As to conditions: read-out: apparent Kd; compound concentrations:100 nM and 1000 nM (sheet 'Samples'); n = 1.
In a further assay the test system is MAPKAPK2. As to conditions: read-out: apparent Kd; compound concentrations:100 nM and 1000 nM (sheet 'Samples'); n = 1.
For a further assay, the system named is MARK2. As to conditions: read-out: apparent Kd; compound concentrations:100 nM and 1000 nM (sheet 'Samples'); n = 1.
For the next assay, the system named is MARK3. As to conditions: read-out: apparent Kd; compound concentrations:100 nM and 1000 nM (sheet 'Samples'); n = 1.
The subject of the next assay is MARK4. The settings on record: read-out: apparent Kd; compound concentrations:100 nM and 1000 nM (sheet 'Samples'); n = 1.
A further assay has as its system PAK4. The settings on record: read-out: apparent Kd; compound concentrations:100 nM and 1000 nM (sheet 'Samples'); n = 1.
In a further assay the test system is PAK6. The settings on record: read-out: apparent Kd; compound concentrations:100 nM and 1000 nM (sheet 'Samples'); n = 1.
Another assay has as its system PKN1. The settings on record: read-out: apparent Kd; compound concentrations:100 nM and 1000 nM (sheet 'Samples'); n = 1.
In a further assay the test system is PKN3. As to conditions: read-out: apparent Kd; compound concentrations:100 nM and 1000 nM (sheet 'Samples'); n = 1.
A further assay relates to PRKACA. The settings on record: read-out: apparent Kd; compound concentrations:100 nM and 1000 nM (sheet 'Samples'); n = 1.
The next assay relates to PRKACB. The settings on record: read-out: apparent Kd; compound concentrations:100 nM and 1000 nM (sheet 'Samples'); n = 1.
The subject of the next assay is PRKCD. The settings on record: read-out: apparent Kd; compound concentrations:100 nM and 1000 nM (sheet 'Samples'); n = 1.
For another assay, the system named is PRKCI. As to conditions: read-out: apparent Kd; compound concentrations:100 nM and 1000 nM (sheet 'Samples'); n = 1.
The next assay relates to PRKG1. The settings on record: read-out: apparent Kd; compound concentrations:100 nM and 1000 nM (sheet 'Samples'); n = 1.
A further assay relates to PRKX. As to conditions: read-out: apparent Kd; compound concentrations:100 nM and 1000 nM (sheet 'Samples'); n = 1.
The next assay concerns ROCK2. The settings on record: read-out: apparent Kd; compound concentrations:100 nM and 1000 nM (sheet 'Samples'); n = 1.
Another assay deals with RPS6KA4. The settings on record: read-out: apparent Kd; compound concentrations:100 nM and 1000 nM (sheet 'Samples'); n = 1.
For another assay, the system named is AKT3. As to conditions: read-out: apparent Kd; compound concentrations: 100 nM and 1000 nM (sheet 'Samples'), CATDS: 0.150950387905983; n = 1.
A further assay relates to MAP2K2. The settings on record: read-out: apparent Kd; compound concentrations: 100 nM and 1000 nM (sheet 'Samples'), CATDS: 0.14753696988114701; n = 1.
Another assay concerns MYLK3. The settings on record: read-out: apparent Kd, compound concentrations: 100 nM and 1000 nM (sheet 'Samples'), n = 1.
For the next assay, the system named is NQO1. The settings on record: read-out: apparent Kd; compound concentrations: 100 nM and 1000 nM (sheet 'Samples'), CATDS: 0.17515611913919399; n = 1.
The next assay deals with RIOK2. As to conditions: read-out: apparent Kd, compound concentrations: 100 nM and 1000 nM (sheet 'Samples'), n = 1.
In a further assay the test system is ADRBK1. As to conditions: read-out: apparent Kd, compound concentrations: 100 nM and 1000 nM (sheet 'Samples'), n = 1.
Another assay concerns PIK3C3. The settings on record: read-out: apparent Kd; compound concentrations: 100 nM and 1000 nM (sheet 'Samples'), CATDS: 0.27683551604583601; n = 1.
For another assay, the system named is PIK3CB. As to conditions: read-out: apparent Kd; compound concentrations: 100 nM and 1000 nM (sheet 'Samples'), CATDS: 0.86026286553543596; n = 1.
The test system of another assay is AKT1. As to conditions: read-out: apparent Kd; compound concentrations: 100 nM and 1000 nM (sheet 'Samples'), CATDS: 0.20624871442291401; n = 1.
Another assay concerns CSNK1D. The settings on record: read-out: apparent Kd, compound concentrations: 100 nM and 1000 nM (sheet 'Samples'), n = 1.
A further assay deals with CSNK1E. The settings on record: read-out: apparent Kd, compound concentrations: 100 nM and 1000 nM (sheet 'Samples'), n = 1.
The next assay deals with AGPS. The settings on record: read-out: apparent Kd; compound concentrations: 100 nM and 1000 nM (sheet 'Samples'), CATDS: 7.5383402334255403E-2; n = 1.
The next assay deals with CDK9. As to conditions: read-out: apparent Kd; compound concentrations: 100 nM and 1000 nM (sheet 'Samples'), CATDS: 8.3924043652499697E-2; n = 1.
Another assay relates to CDKL5. As to conditions: read-out: apparent Kd; compound concentrations: 100 nM and 1000 nM (sheet 'Samples'), CATDS: 0.33786107354204697; n = 1.
The next assay deals with CSNK1A1. As to conditions: read-out: apparent Kd; compound concentrations: 100 nM and 1000 nM (sheet 'Samples'), CATDS: 8.0672688589635194E-2; n = 1.
In a further assay the test system is RAB14. As to conditions: read-out: apparent Kd; compound concentrations: 100 nM and 1000 nM (sheet 'Samples'), CATDS: 7.5249376612815694E-2; n = 1.
In a further assay the test system is STK26. The settings on record: read-out: apparent Kd; compound concentrations: 100 nM and 1000 nM (sheet 'Samples'), CATDS: 8.25311561999897E-2; n = 1.
Setting [1] is: compound concentrations:100 nM and 1000 nM (sheet 'Samples').

In the case of `CCn1c(-c2nonc2N)nc2c(C#CC(C)(C)O)ncc(OCCCCN)c21.CCn1c(-c2nonc2N)nc2c(C#CC(C)(C)O)ncc(OCCCCN)c21.O=C(O)C(F)(F)F.O=C(O)C(F)(F)F` [GSK507274A], the potency estimated from few doses with AKT2 (setting [1]) was 1440 nM; in the assay on CDC42BPA, 2200 nM; in the assay on CDC42BPG it was 1800 nM; with CIT, 554 nM; in the assay on GSK3A (setting [1]), 328 nM; in the assay on GSK3B, 488 nM. Moreover, the potency estimated from few doses is 83.9 nM in the assay on LATS1; 1370 nM with MAPKAPK2; 440 nM in the assay with MARK2; 178 nM in the assay on MARK3; 629 nM with MARK4; 30.9 nM in the assay on PAK4. Besides, the potency estimated from few doses in the assay on PAK6 was 99.3 nM; in the assay with PKN1, 191 nM; with PKN3 it was 13 nM; in the assay on PRKACA, 787 nM; in the assay on PRKACB, 965 nM; in the assay on PRKCD, 1450 nM. Moreover, the potency estimated from few doses with PRKCI was 1890 nM; with PRKG1, 1070 nM; with PRKX, 54.1 nM; in the assay with ROCK2 it was 446 nM; in the assay on RPS6KA4 it was 749 nM.

As to `COc1cc2ncn(-c3cc(OCCc4ccccc4)c(C(N)=O)s3)c2cc1OC` [GSK204925A], the potency estimated from few doses is 2300 nM in the assay with AKT2 (compound concentrations: 100 nM and 1000 nM (sheet 'Samples'), CATDS: 0.131386999232284); 1570 nM in the assay on AKT3; 1660 nM with MAP2K2; 137 nM in the assay on MYLK3 (CATDS: 0.56668098220649099); 1100 nM in the assay on NQO1; 2210 nM in the assay on RIOK2 (CATDS: 0.13311346938063801).

Turning to `Cc1cccc(Cn2ccn3c(=O)cc(N4CCOCC4)nc23)c1` [GSK2297542A], the potency estimated from few doses with ADRBK1 (CATDS: 0.236668950824271) was 1590 nM; in the assay with PIK3C3, 886 nM; with PIK3CB it was 48.3 nM.

As to `Clc1ccc(CNc2nccc(-c3cnn4ncccc34)n2)cc1` [GW781673X], the potency estimated from few doses was 1400 nM with AKT1; 1290 nM with CSNK1D (CATDS: 0.21502598337996101); 2140 nM in the assay with CSNK1E (CATDS: 0.16970430448232399); 1130 nM in the assay with GSK3A (compound concentrations: 100 nM and 1000 nM (sheet 'Samples'), CATDS: 0.23143029559655601); 1670 nM in the assay on RIOK2 (CATDS: 0.18913150983507701).

As for `c1cnn2ncc(-c3ccnc(NCCCN4CCOCC4)n3)c2c1` [GW683109X], the potency estimated from few doses with AGPS is 2080 nM; with CDK9 it was 1290 nM; with CDKL5, 40.1 nM; in the assay with CSNK1A1, 1530 nM; in the assay with CSNK1D (CATDS: 0.220619974671908), 82.2 nM; in the assay on CSNK1E (CATDS: 0.1850261885326), 118 nM. The potency estimated from few doses is 2100 nM in the assay with RAB14, 105 nM in the assay on RIOK2 (CATDS: 0.19530203573374799) and 1390 nM in the assay on STK26.

Consider `COc1ccc(C2=C(c3cn(C)c4ccccc34)C(=O)NC2=O)cc1` [RO0317257-000], for which the potency estimated from few doses is 1840 nM in the assay with ADRBK1 (CATDS: 0.26872629517394703); 529 nM with GSK3A (compound concentrations: 100 nM and 1000 nM (sheet 'Samples'), CATDS: 0.49410987745455298); 1310 nM in the assay with MYLK3 (CATDS: 0.30722908276371202).

For the molecule `CCS(=O)(=O)c1ccc(OC)c(Nc2ncc(-c3ccccc3Cl)o2)c1` [GW622055X], the potency estimated from few doses in the assay on ADRBK1 (CATDS: 0.49324160998550998) was 1780 nM; in the assay on RIOK2 (CATDS: 0.50694616971053197), 1680 nM.
